{
  "source": "the supplement of paper PMC10681739",
  "data": [
    {"target": "T1, ETS1 (UniProt P14921)", "T1 sequence": "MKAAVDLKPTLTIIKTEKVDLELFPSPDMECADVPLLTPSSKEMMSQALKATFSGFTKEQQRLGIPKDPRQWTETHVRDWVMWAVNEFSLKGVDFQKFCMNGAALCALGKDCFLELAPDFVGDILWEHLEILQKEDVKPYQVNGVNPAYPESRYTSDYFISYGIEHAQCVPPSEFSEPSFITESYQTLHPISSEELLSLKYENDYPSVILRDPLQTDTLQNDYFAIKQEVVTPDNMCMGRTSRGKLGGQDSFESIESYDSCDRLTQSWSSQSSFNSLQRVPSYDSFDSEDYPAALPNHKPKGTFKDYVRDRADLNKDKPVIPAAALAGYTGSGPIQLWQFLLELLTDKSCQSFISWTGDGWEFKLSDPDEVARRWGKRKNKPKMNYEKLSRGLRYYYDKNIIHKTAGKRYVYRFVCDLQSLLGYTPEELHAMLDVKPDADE", "assay": "TF binding intensity (PBM fluorescence), negative control probe (arbitrary fluorescence units); higher = stronger binding", "procedure": "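gcPBM negative-control 36-bp genomic probes lacking TF binding sites. Each was incubated with recombinant human ETS1 or RUNX1 alone and detected by antibody fluorescence. Values are medians over replicate spots (4 spots for the ETS1-RUNX1 arrays, 3 for the ETS1-ETS1 array). The probes sit in constant array flanks that are not printed.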", "values": [
      {"sequence": "ACCTGTGAATAGACTGACCAAATGCAAGCTGGACCA (protein concentration 10 nM)", "TF binding intensity": 111},
      {"sequence": "GCAAAGCGGGCGAGTGGCCTGGAGAGAGGGAGCAGC (protein concentration 10 nM)", "TF binding intensity": 150},
      {"sequence": "TCCTCAAAATTAAGGTGCGGTGCCAGGCGCAGTGGC (protein concentration 1 nM)", "TF binding intensity": 374},
      {"sequence": "AACACTCAGTGTATTTTAATAAACAACATTTTTTAA (protein concentration 10 nM)", "TF binding intensity": 96.6},
      {"sequence": "AAAATACTGCCTTCAAGTACTGTGACTCTTTTCAGG (protein concentration 10 nM)", "TF binding intensity": 112},
      {"sequence": "AGGCCTCTGCTCTCCTGGAGCTCATGACAAGTAAAC (protein concentration 10 nM)", "TF binding intensity": 118},
      {"sequence": "GTCTTGTTACTGGAGTGTGATAGCACCTAATAATAT (protein concentration 10 nM)", "TF binding intensity": 150},
      {"sequence": "GCTATTTTCTCTGCTTGAACATACCGTGTACACACA (protein concentration 10 nM)", "TF binding intensity": 178},
      {"sequence": "CCCTTCGCCATTGCAGCCATGCCACCCCTCCTTCTC (protein concentration 10 nM)", "TF binding intensity": 149},
      {"sequence": "GGGTCTTGCCATTGAGAGGCAGGTGATGTGCTGTTT (protein concentration 10 nM)", "TF binding intensity": 132},
      {"sequence": "AGGCCTGTAGCATTTAGCTGGCCTCTGAGGAATAAC (protein concentration 10 nM)", "TF binding intensity": 101},
      {"sequence": "GTTCCAGGCATTGTACTGAGGGGAGGCCCTCCTGTG (protein concentration 10 nM)", "TF binding intensity": 109},
      {"sequence": "TCCTGTAAGGACATTTTGTGCCTTCTCCCATGATGA (protein concentration 10 nM)", "TF binding intensity": 97.8},
      {"sequence": "ACCTGGGTCTCTGACAGACACCCCAAACTTCAGTTC (protein concentration 10 nM)", "TF binding intensity": 102},
      {"sequence": "AAGTTAATGAGATATTGTGGTTGTTTGTGTTTGGTT (protein concentration 1 nM)", "TF binding intensity": 477},
      {"sequence": "GAAATGGAGCAGAAAACCTGGAACCCAGCTGGGAAG (protein concentration 10 nM)", "TF binding intensity": 117},
      {"sequence": "CACAGGTTCTTCTTCAAGGGCAGGGCACTGCACCTT (protein concentration 10 nM)", "TF binding intensity": 110},
      {"sequence": "TATAAGGGGCTTTTCCCCTTTGGCTCAGCACTTCTC (protein concentration 10 nM)", "TF binding intensity": 116},
      {"sequence": "TTGAAATGCATTCTCTGTGGGCATATGAAGTAGATT (protein concentration 1 nM)", "TF binding intensity": 410},
      {"sequence": "CAGGCATCTGTCATGCCCAGTAATTAATTGCTCCAA (protein concentration 10 nM)", "TF binding intensity": 117},
      {"sequence": "TCCTCAGGGACGTGTGAGAACCTGGCTAGGCAAGAG (protein concentration 10 nM)", "TF binding intensity": 135},
      {"sequence": "AAGTATTGTAGTTGTTGTGGTAAAAACAGATAGATA (protein concentration 1 nM)", "TF binding intensity": 529},
      {"sequence": "GCCTTGCCTTGGTCATGTTTGACTCTGCCTTCAACT (protein concentration 10 nM)", "TF binding intensity": 146},
      {"sequence": "TTTTGGATGATGCAAACCGCGCAAAAGCAGCATTCA (protein concentration 1 nM)", "TF binding intensity": 449},
      {"sequence": "TAGAAACCGTGTTTTAAATTTAACACTGGTAAGATG (protein concentration 10 nM)", "TF binding intensity": 113},
      {"sequence": "GATGCTTTTGTCCCACTAGGGCTCGTGCCTTAGTGA (protein concentration 10 nM)", "TF binding intensity": 112},
      {"sequence": "AACTGTGACGTTACATTGCAAGGGCATGAATACAGG (protein concentration 10 nM)", "TF binding intensity": 131},
      {"sequence": "CTCTGTTACAAAGCTTCACTTCTTAAGAGAGGGCTG (protein concentration 10 nM)", "TF binding intensity": 134},
      {"sequence": "AGTCTAGTTTTGCTCTTTAAAATCACCATCTGTATC (protein concentration 10 nM)", "TF binding intensity": 138},
      {"sequence": "TGCCAGGGTGTAATTTTTCCCACTTTCACCTCCTTC (protein concentration 10 nM)", "TF binding intensity": 128},
      {"sequence": "CCAGTGCCCTTGAAATGAAATGGGACTTGCAAGGAG (protein concentration 10 nM)", "TF binding intensity": 121},
      {"sequence": "CCTTGCCAATGTTTGTGTGGAGAGCACACGGGTGCT (protein concentration 10 nM)", "TF binding intensity": 116},
      {"sequence": "GGCTGAGGTGTCTGTGTTGGCAGCAGGAGCCTCTCT (protein concentration 10 nM)", "TF binding intensity": 128},
      {"sequence": "ATGGCATACTAAGTAGCCACAACATGCAAGATGGAC (protein concentration 1 nM)", "TF binding intensity": 440},
      {"sequence": "CATTAGATTCTCATAAGGAGCATAACCTAGATCCCT (protein concentration 10 nM)", "TF binding intensity": 104},
      {"sequence": "CTACAAGTCGTGAAGGGGCGAGGCGCAAAAGCGTAG (protein concentration 10 nM)", "TF binding intensity": 125},
      {"sequence": "CAGAAGTTATAATAATTAATGATATCATTCAGTGTG (protein concentration 10 nM)", "TF binding intensity": 118},
      {"sequence": "CCAGCCAACCCAAAGACCACACCCCACCACCTCCTC (protein concentration 1 nM)", "TF binding intensity": 491},
      {"sequence": "ATGGCCAGTTCACAGTGAGCCAAAGTCCTCCTCACA (protein concentration 10 nM)", "TF binding intensity": 94.5},
      {"sequence": "GAAAACACTAGCGTGACCTCAACAACTAAGATTAAA (protein concentration 1 nM)", "TF binding intensity": 490}
    ]}
  ]
}
